Only some compounds are listed: those with a hit (about 4.1% of all), similar ones and a draw of the others.
ssDAF-12 act = S. stercoralis DAF-12 activation, primary screen; 1% of 370,000 active; HEK293 ssDAF-12/GRIP1 lit1-tk-luc reporter, luminescence; % of 3 µM dafachronic acid response; activation, % at 6.8 µM;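 active means activation above the mean over all tested compounds plus 3 SD, cut at about 0.9% in these data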;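 further: 0% = DMSO-only wells and 100% = 3 µM delta7-dafachronic acid wells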
hgDAF12 agonist = hgDAF-12 agonism, primary luciferase screen; HEK293 GAL4-hgDAF12 UAS-luciferase reporter, agonist luminescence; normalized to butyrate control; activation, % at 6.8 µM; 1.8% of 370,000 active;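 active means activation above a cutoff set at the mean of all screened compounds plus 3 SD, cut at about 10% in these data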;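 further: 0% = DMSO wells and 100% = sodium butyrate wells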
hcDAF12 agonist = activates DAF-12 receptor from parasite H. contortus; HEK293 hcDAF-12 lit1-tk-luc reporter, luminescence; 0% DMSO, 100% Δ7-dafachronic acid; activation, % at 6.8 µM; AID 652067; 1.4% of 370,000 active;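 active means activation above the mean of all tested compounds plus 3 SD, cut at about 5.5% in these data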;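 further: 100% = response to 3 µM Δ7-dafachronic acid high control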
DAX1 inh-1 = blocks DAX1 repression of SF-1 activated StAR promoter; HEK293T StAR-luciferase reporter, SF-1/DAX-1 repression relief; inhibition, % at 6.8 µM; 1.1% of 370,000 active; AID 652010;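 active means inhibition above the mean over all tested compounds plus 3 SD, cut at about 3.6% in these data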;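 further: 0% = DAX-1 cells with DMSO and 100% = cells lacking DAX-1 with DMSO; higher inhibition means more luminescence from relief of DAX-1 repression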
DAX1 inh-2 = inhibits human nuclear receptor DAX1 | HEK293 Gal4-DAX1 luciferase reporter, luminescence | inhibition, % at 6.75 µM | 0.99% of 340,000 active | AID 504766;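 active means inhibition above the mean over all tested compounds plus 3 SD, cut at about 4.2% in these data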;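 further: 0% = DAX1-transfected cells with DMSO and 100% = empty-vector control cells with DMSO; inhibition shows as a rise in luminescence from relieved DAX1 repression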
Target sequence (P51843 207-470 limits assumed): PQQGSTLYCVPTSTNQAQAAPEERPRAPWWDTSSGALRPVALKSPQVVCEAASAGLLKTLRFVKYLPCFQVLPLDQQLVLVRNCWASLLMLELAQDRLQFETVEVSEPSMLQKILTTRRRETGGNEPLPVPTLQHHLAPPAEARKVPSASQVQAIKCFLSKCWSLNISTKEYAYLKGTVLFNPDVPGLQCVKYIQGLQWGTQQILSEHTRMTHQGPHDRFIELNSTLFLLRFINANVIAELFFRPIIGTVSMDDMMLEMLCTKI
An asterisk follows results filed as active; . = no result shown.

SMILES | ssDAF-12 act | hgDAF12 agonist | hcDAF12 agonist | DAX1 inh-1 | DAX1 inh-2
O=C(NC1CCCC1)C(c1ccccc1)N(C(=O)c1csnn1)c1ccccc1F (stereo unspecified) | 0 | -1 | 0 | 1 | 4.7*
Cc1cc(C(=O)N2CCc3ccccc3C2)n[nH]1 | 0 | 0 | 2 | 0 | 1
S=c1nc(-c2ccccc2)oc2c1CCCC2 | 0 | 3 | 4 | 2 | 2
COCCC(=O)N1CCC(Oc2ccc(C(=O)NCCSC)cc2)CC1 | -1 | 0 | 0 | 0 | 6.9*
Nc1nc(-c2ccc3c(c2)OCCO3)cs1 | -1 | 6 | 4 | 2 | 2
CCc1noc(C)c1C(=O)OCC(=O)NCc1ccccc1OC | -1 | 6 | -1 | 0 | 0
COc1ccc(/C=C/C(=O)NCCc2nc3ccccc3[nH]2)cc1 | 1.1* | 2 | 1 | -1 | .
O=C(CN1CSCC1=O)N1CCN(S(=O)(=O)c2cc(C(F)(F)F)ccc2Cl)CC1 | -1 | 1 | 1 | -1 | 0
C=C(C)Cn1c(SCC(=O)N/N=C/c2c(O)ccc3ccccc23)nc2ccccc2c1=O | 1 | 0 | 6.0* | 0 | 1
O=C(NCCN1C(=O)C2C3C=CC(C3)C2C1=O)Nc1cccnc1 (stereo unspecified) | -1 | -1 | -1 | 0 | -1
CCC(C(=O)NC1CCCC1)n1c(C2CCCC2)nc2ccccc21 (stereo unspecified) | -1 | 6 | -1 | -1 | .
Cc1c(Br)c([N+](=O)[O-])nn1CC(=O)N1CCN(C23CC4CC(CC(C4)C2)C3)CC1 | -1 | -1 | 0 | 0 | 0
c1ccc(Cc2c(-c3ccccc3)nc3c4ccccc4ccn23)cc1 | 0.9* | 2 | 5 | 0 | 1
C#CCOCCOCCOCCNc1nc(N2CCN(C(=O)[C@H](CCC(=O)O)n3cc(C(N)CO)nn3)CC2)nc(N2CCN(C(=O)[C@H](CCC(=O)O)n3cc(C(N)[C@H](C)CC)nn3)CC2)n1 (stereo partly specified) | . | . | . | . | -1
Cc1ccc(O)c(NC(=O)c2cc(-c3cccs3)on2)c1 | 0 | 11* | 2 | 1 | 1
ClC1(CNc2ccccc2)CCN(Cc2ccccc2)CC1 | -1 | -1 | -2 | 0 | -1
Fc1cccc(CSc2nnc3c(n2)[nH]c2ccccc23)c1 | -2 | -1 | 0 | -1 | -2
CN(C(=O)CCNC(=O)Cn1cnc2ccccc2c1=O)c1ccc(F)cc1 | -1 | 3 | -2 | 0 | 4.8*
O=C(CSc1nnc(-c2ccncc2)n1Cc1ccco1)Nc1ccccc1F | -2 | -2 | -2 | -1 | 6.2*
CC(=O)c1ccc(NC(=O)CCS(=O)(=O)c2ccc3c(c2)n(C)c(=O)c(=O)n3C)cc1 | . | . | . | . | 4.8*
O=C(NCc1ccccc1)c1ccc(F)c(F)c1 | -1 | -1 | 0 | 0 | 0
COc1ccccc1Cc1c(-c2ccc(OC)c(OC)c2)nc2ccc(Br)cn12 | 0 | 7 | 1 | 0 | .
COc1ccc(C(=O)c2c[nH]c3ccccc23)cc1 | 1 | 11* | 4 | 3 | 2
CC1CCCN(C(=O)c2cc3c(=O)n4ccccc4nc3s2)C1 (stereo unspecified) | 0 | 7 | 5 | 1 | 1
COc1ccc(C(CC(=O)c2ccc(C)cc2)Sc2ccccc2N)cc1 (stereo unspecified) | 0 | 6 | 5.7* | 3 | 1
SMILES | ssDAF-12 act | hgDAF12 agonist | hcDAF12 agonist | DAX1 inh-1 | DAX1 inh-2
NC(=O)c1ccsc1NC(=O)COC(=O)C1CC2CCCC(C1)C2=O (stereo unspecified) | -1 | 2 | 0 | 0 | 2
COC(=O)c1ccc(NC(=O)c2ccccc2C(=O)Nc2ccc(C(=O)OC)cc2)cc1 | -2 | -1 | -3 | 0 | 2
COc1ccc(Cl)cc1-c1cc(C(=O)Nc2ccc(Br)cc2)[nH]n1 | -2 | -2 | -2 | 0 | .
COc1cc2sc(NC(=O)c3ccco3)nc2cc1Cl | 0 | 12* | 5 | 2 | 6.7*
CCCCNC(=O)C1CCN(S(=O)(=O)N2CCCCCC2)CC1 | 0 | 0 | 5.9* | 0 | -1
O=C(O)CC(Sc1n[nH]c(=S)s1)C(=O)O (stereo unspecified) | -1 | 0 | 1 | 0 | 0
O=C(Nc1ccc2ccccc2c1)NC1CCCCN(Cc2cccc(Cl)c2)C1=O (stereo unspecified) | -1 | 1 | -2 | -1 | .
O=C(CSc1ccc(Br)cc1)NC1CCCCCC1 | 1.9* | 3 | 0 | 0 | 0
FC(F)(F)c1nnc2ccc(NCc3cccnc3)nn12 | -1 | -3 | -2 | 0 | 7.9*
Cc1cc2c(c(C)c1CCO[C@@H]1O[C@H](CO)[C@@H](O)[C@H](O)[C@H]1O)C(=O)[C@@H](C)[C@@H]2O | -1 | 1 | -1 | 0 | -1
Cc1cc(C)n(-c2cc(N3CCOCC3)ncn2)n1 | -1 | -1 | -2 | -1 | 0
CN1CCc2c(sc(/N=C/c3cc(Cl)ccc3O)c2C#N)C1 | 0 | 3 | 2 | 1 | 6.8*
O=C(OCC(=O)N1CCCCC1)c1c[nH]c2ccccc12 | -1 | 3 | 1 | 1 | 0
N/C(=N\OC(=O)c1ccc2ccccc2c1)c1ccc(Br)cc1 | 0 | 3 | 1 | 0 | -1
CCCCn1c(O)c2n(c1=O)Cc1ccccc1N=C2c1ccc(OC)cc1 | 0 | 4 | 5.6* | -1 | .
Cn1c(=S)[nH]c2ccccc21 | -1 | 0 | 5.9* | 1 | 4.7*
CC(C)C(=O)O/N=C1\CCS(=O)(=O)c2sccc21 | -1 | 2 | 1 | 0 | 6.2*
Cc1cc(/C=C2\C(=O)NN(c3ccccc3)C2=O)c(C)n1-c1ccccc1O | -1 | -4 | -1 | 0 | 5.4*
CC1CCCN(C(=O)CSCC(=O)Nc2nc(-c3cccs3)cs2)C1 (stereo unspecified) | 0 | 3 | 6.4* | 1 | 0
CCOc1ccc(CN2CCN(Cc3cc4ccccc4[nH]3)CC2CCO)cc1 (stereo unspecified) | 2.0* | 1 | 5 | 0 | -2
Cc1ccc(C)c(OCc2ccc(C(=O)Nc3ccc([N+](=O)[O-])cn3)o2)c1 | -1 | -4 | -3 | -4 | -1
COc1ccc(CC(=O)Nc2ccc(/C(C)=N\NC(=O)c3ccc(Br)o3)cc2)cc1 | 0 | 12* | 6.2* | 3 | 1
Cc1c(C)c2ccc(OCC(=O)N[C@@H](Cc3c[nH]c4ccccc34)C(=O)O)cc2oc1=O | 1 | 0 | 2 | 1 | 6.6*
COc1ccc(NC(=O)c2c(NC(=O)CNCC(C)C)sc3c2CCC3)c(OC)c1 | -2 | 0 | -1 | 0 | -2

High-throughput results from PubChem.
